About 83,000 compounds went through this panel and 20% of them were active in at least one assay; those are over-represented in the sample as a whole.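 Treatment: one concentration, 48 hours, 96-well format. Scoring: percent growth, with anything below 10 considered active.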 A number with no mark means an inactive call. Active and inactive are the calls of the source.

What all share (assay): NCI-60 one-dose screen, 48 h (100 = growth as untreated, 0 = no growth, -100 = all killed)
Common to all, as to settings: 10 µM unless noted

Test [1] deals with NCI-H322M lung.
The test system of test [2] is HOP-62 NSCLC.
The test system of test [3] is NCI-H460 lung.
Test [4] deals with HOP-92 NSCLC.
For test [5], the system named is NCI-H522 lung.
The test system of test [6] is A549/ATCC NSCLC.
For test [7], the system named is 786-0 renal.
Test [8] concerns COLO 205 colon.
The test system of test [9] is DU-145 prostate.
Test [10] has as its system K-562 leukemia.
Test [11] relates to MALME-3M melanoma.
In test [12] the test system is MDA-MB-231 breast.
Test [13] has as its system RXF 393 renal.
For test [14], the system named is SF-268 CNS.
Test [15] has as its system SF-295 CNS.
For test [16], the system named is SF-539 CNS.
The test system of test [17] is UACC-257 melanoma.
Test [18] concerns M14 melanoma.
Test [19] has as its system NCI-H226 lung.

As to `O=C(Nc1cccnc1Nc1ccc(Cl)cc1)c1cn(Cc2ccc(F)cc2)nn1`, the growth was 98.5% in test [1]; 112% in test [2]; 107% in test [3]; 102% in test [4]; 91.1% in test [5]; 103% in [6]. The growth in test [7] is 86.9%; in [8], 124%; in test [9], 106%; in test [10], 108%; in test [11], 117%; in test [12], 83.9%. In addition, the growth was 98.7% in [13]; 103% in [14]; 96.6% in [15]; 94.5% in [16]; 105% in test [17]; 101% in test [18].

As for `COc1ccc(-c2oc(=O)ccc2-c2cc(OC)c(OC)c(OC)c2)cc1O`, the growth in test [19] was 64.1%; in test [1] it was 41.6%; in test [2] it was -15.8% (active); in [3] it was 4.04% (active); in test [4] it was 103%; in test [5], -0.118% (active). The growth in [6] is 26%; in [7], 20.5%; in [8] it was 45.2%; in test [9], 6.81% (active); in test [10] it was -9.26% (active); in test [11], 37.8%. Also, the growth is 38.6% in [12]; -38.7% (active) in [13]; 24.9% in test [14]; -17.8% (active) in test [15]; -13.7% (active) in test [16]; 47.3% in [17]. For the same molecule, the growth in [18] was -62.5% (active).

Consider `O=c1[nH]cnc2c1C(c1ccc(Br)cc1)c1sc3c(F)cccc3c1O2` (stereo not given), for which the growth in [19] was 92.2%; in test [1], 88.1%; in [2], 97.9%; in [3], 94.7%; in [4], 49.2%; in [5] it was 88.1%. Besides, the growth was 96.3% in test [6]; 105% in [7]; 102% in test [8]; 100% in test [9]; 94.6% in test [10]; 96.1% in [11]. The growth in [12] is 94.5%; in [13] it was 101%; in [14], 91.9%; in test [15], 97.9%; in test [16] it was 96.4%; in [17] it was 106%. Besides, the growth in [18] is 101%.

For `COc1ccc(NC(=O)c2cccc(C3CCc4c(cc(OC)c(OC)c4OC)O3)c2)cc1` (stereo not given), the growth in test [19] is 47.5%; in test [1], 53.9%; in test [2], 30.7%; in [3], 18.2%; in [4], -2.49% (active); in test [5], 21.8%. Further, the growth is 32.1% in test [6]; 26.1% in [7]; 41.3% in test [8]; 63.2% in [9]; 6.79% (active) in test [10]; 41.7% in test [11]. The growth in test [12] is 31%; in [13], 53%; in test [14], 50.2%; in test [15], 23.9%; in [16] it was 18.9%; in test [17], 46.5%. In [18], the growth was 28.2%.

`Cc1ccc2nc(Cl)c(Cn3nnnc3SCc3ccccc3)cc2c1`: the growth in [19] is 79.6%; in test [1], 105%; in test [2] it was 86%; in test [3], 98.4%; in test [4], 70.6%; in test [5], 77.5%. Besides, the growth in [6] was 92.5%; in test [7], 95%; in test [8], 110%; in [9] it was 101%; in [10] it was 87.9%; in test [11], 114%. Also, the growth in test [12] was 88.2%; in test [13], 99.9%; in test [14], 93.9%; in test [15], 88.1%; in [16] it was 94.4%; in [17], 105%. In addition, in test [18], the growth is 89.3%.

Regarding `O=C1/C(=C/c2ccc(C(F)(F)F)cc2)COc2ccc(O)cc21`, the growth was 107% in test [19]; 95.2% in test [1]; 96.2% in test [2]; 98.4% in [3]; 82.4% in [4]; -13.6% (active) in [5]. Besides, the growth in test [6] is 87.1%; in test [7], 80%; in test [8], 90.7%; in test [9] it was 99.1%; in test [10], 5.54% (active); in test [11], 88.7%. In addition, the growth is 79.4% in test [12]; 102% in test [13]; 85.3% in test [14]; 99.1% in test [15]; 86.7% in test [16]; 98.1% in [17]. Further, in test [18], the growth is 85.6%.

Turning to `O=P(O)(O)OCC1OC(n2cnc3c(NCc4ccccc4)ncnc32)C(O)C1O` (stereo not given), the growth was 21.1% in test [19]; 33.6% in test [1]; 29.9% in [2]; 94.3% in test [3]; 22.3% in test [4]; 0.67% (active) in [5]. In addition, the growth in [6] is 55.1%; in test [7], 21.3%; in test [8], 11.2%; in test [9], -50.3% (active); in test [10], 60.8%; in test [11] it was 80.9%. For the same molecule, the growth in test [12] is 10.6%; in [13], -0.932% (active); in test [14], 36.3%; in test [15], 52.4%; in [16], 6.39% (active); in test [17] it was 115%. For the same molecule, the growth in [18] is 29.4%.

For `CC(=O)Nc1c(Cl)cc(Cl)c2c1Cc1cc([N+](=O)[O-])ccc1-2`, the growth in test [19] is 113%; in [2], 90.5%; in [3] it was 86.6%; in [4], 100%; in test [5] it was 91.9%; in test [6] it was 82.4%. The growth in test [7] was 75.7%; in test [8], 93.4%; in test [9] it was 104%; in test [10], 90.2%; in test [11], 107%; in test [12], 83.6%. Moreover, the growth in test [13] is 85.3%; in [14], 95.5%; in [15], 113%; in test [16] it was 61.1%; in test [17] it was 107%; in test [18], 100%.

(Values after PubChem BioAssay (NCI).)
